# Assay results reported in ChEMBL document CHEMBL4513216, “Probing the Open Global Health Chemical Diversity Library for Multistage-Active Starting Points for Next-Generation Antimalarials” (ACS Infect Dis, 2020).
# About 8,600 (12%) of roughly 69,000 compounds showed an effect of 50% or more. The full list was thinned out, with strong results kept by preference.
# System: Plasmodium berghei
# Experiment: Screen against P. berghei liver stage (PbLuc), transformed with Luciferase, at 10uM
# Format: functional, HepG2
# Conditions: tested at 10 uM
row,Structure (SMILES),INHIBITION
1,O=C(NC[C@H]1OC[C@@H](NC2CCC2)[C@@H]1O)Nc1ccccc1,41.9%
2,O=C(O)C1(Cc2cccc(-c3ccc(F)cc3)c2)CCOCC1,-22.6%
3,CCc1ccc(CN2C[C@@H]3COC[C@H](NS(C)(=O)=O)[C@@H]3C2)o1,-12.2%
4,c1cnc(OCc2nnc3n2CCN(CC2CCOCC2)C3)nc1,6.66%
5,O=C(c1ncccn1)N1C[C@@H]2CN(Cc3cccnc3)CCO[C@@H]2C1,-1.26%
6,COc1ccc(CC(=O)N2CC[C@@H]3[C@H](CC2)N(C)CCS3(=O)=O)cc1,18.5%
7,CCn1cc(CN2CCCN(C(=O)c3ccco3)CC2)cn1,-61.4%
8,CC(C)[C@H](N)c1nnc(SCC(=O)Nc2ccc(Br)cc2)o1,25.3%
9,C[C@@H]1CN(c2ccc(C#N)cn2)CC[C@@]1(O)C1CCOCC1,24.76%
10,CN(CCNC(=O)c1cnc(-c2ccccc2)nc1)S(C)(=O)=O,57.1%
11,Cc1cc(=O)c(C(=O)N2CCC(C(O)Cc3ccccc3)CC2)c(C)[nH]1 (configuration not stated),35.8%
12,CC1CCC(NC(=O)CNC2(c3ccc(F)cc3)CCOCC2)CC1 (configuration not stated),12.8%
13,COc1cc(N2CC[C@@H](O)[C@@H]2Cc2ccncc2)ncn1,43.9%
14,O=C(c1ccccc1)N1CC[C@H]2C[C@@H](c3nnc(C4CC4)o3)O[C@@H]2C1,38.5%
15,O=C(C1CCC1)N1C2CCC(O)(CC2)C1CN1CCOCC1 (configuration not stated),16.2%
16,CC(=O)c1ccc(-n2c(C)cn(CCC#N)c2=O)cc1,5.36%
17,Cc1nc(N(C)C)nc(NCCc2cnccn2)c1C,27.4%
18,c1cncc(CN2CC[C@H]3O[C@@H](COCC4CC4)CC[C@H]32)c1,44.9%
19,NC(=O)c1cc(NC(=O)N2CCOCC2)ccc1F,33.5%
20,CC(C)CCn1[nH]c(CNc2ccc(F)cc2)nc1=O,15.1%
21,CC(C)c1cnc(CN(C)C2CCN(CCn3cc(C#N)cn3)C2)o1 (configuration not stated),-6.44%
22,O=C(Nc1nc2c(s1)CN(S(=O)(=O)C1CC1)CC2)Nc1ccccc1F,64.5%
23,NCc1cc(NCC(c2ccccn2)N2CCOCC2)ncn1 (configuration not stated),60.1%

row,Structure (SMILES),INHIBITION
1,Cc1nc(-c2ccc(CO)cc2)cc(C2CCNCC2)n1,23.9%
2,C=Cn1ncc(CN2C[C@@H]3CCCN3C[C@@H]2Cc2ccccc2)c1C,50%
3,O=C(Cn1ccnc1)N1CC[C@H](Oc2cccc(F)c2)[C@@H](O)CC1,13.85%
4,CC(C)(C)C(=O)NS(=O)(=O)c1ccc(C#N)cc1C(F)(F)F,39.2%
5,O=C(O)c1c(-c2cncnc2)ncc2c1CCN(Cc1cccnc1)C2,96.1%
6,O=C(NCc1ccc2[nH]c(=O)[nH]c2c1)c1ccc(CN2CCCC2)o1,56.2%
7,CO[C@H]1CO[C@@]2(CCCN(C(=O)N(C)C)C2)C1,35.8%
8,c1cnc(N2CCC3(CCN(CC4CCOC4)CC3)C2)nc1 (configuration not stated),-10.2%
9,Cc1cccc(NC(=O)c2csc(NCC(C)C)n2)n1,-27.5%
10,Cc1nn(C)c(C)c1C1CCCN1C(=O)c1ccc(C(N)=O)cn1 (configuration not stated),9.555%
11,COc1cc(C)c(S(=O)(=O)CC(=O)N(C)C(C)C)cc1OC,11.5%
12,CC(=O)NC1CCCN(C(=O)Nc2nnc(C(C)C)s2)C1 (configuration not stated),52%
13,CCC(NC(=O)CCCN1CCCCC1)c1cn2cccnc2n1 (configuration not stated),37.7%
14,CCc1nc(Cn2nc(COC)oc2=O)cs1,49.9%
15,CS(=O)(=O)N1CCc2c(cccc2NC(=O)CC(F)(F)F)C1,0.79%
16,CN(C)CC1(O)CCCN(C(=O)CCn2cc(Cl)cn2)C1 (configuration not stated),-47%
17,Cc1cnc(-c2nc(C3CCN(Cc4ccccc4O)CC3)no2)cn1,23.7%
18,Clc1ccc2[nH]c3c(c2c1)CCCC3c1nn[nH]n1 (configuration not stated),30.2%
19,O=C(NC[C@H]1C[C@@H]2CCN1C[C@@H]2CN1CCOCC1)Nc1ccsc1,41.1%
20,CN(C)CCn1c2c(ccc1=O)CCN(C(=O)c1cccs1)CC2,13.5%
21,CC(C)c1ncc(CN2CCC(CO)C2)cn1 (configuration not stated),8.72%
22,COc1ccc(C)cc1CN1CCN(Cc2nccn2C)CC1,-190%
23,Cc1noc(C)c1CNC(=O)N1CCCC(C)CC1 (configuration not stated),-30.6%

row,Structure (SMILES),INHIBITION
1,CC(NC(=O)N1CCN(c2ccccc2O)CC1)c1nncn1C (configuration not stated),-1.14%
2,CCc1noc(C(C)N(C)CC(=O)Nc2ccc(Cl)c(C(F)(F)F)c2)n1 (configuration not stated),90.2%
3,Cn1[nH]c(C2CC2)c(-c2ccc3c(c2)OCO3)c1=N,16.5%
4,OC(CNCc1nnc2ccccn12)c1ccc2c(c1)OCO2 (configuration not stated),-10.8%
5,Cn1ccc(C(=O)NCc2cccc(NC(=O)C3CCC3)c2)cc1=O,61.1%
6,COc1ccc(OC)c(CN(C)c2ncc(S(N)(=O)=O)s2)c1,-54.4%
7,CNc1ccc(CC2CCCN(C(=O)c3c(C)noc3C)C2)nn1 (configuration not stated),21.9%
8,c1c(CN2CCOCC2)nc2n1CCN(CC1CC1)C2,23.6%
9,COCCN1CCC2(CC1)CC(NCc1ccc(C)s1)c1ccccc12 (configuration not stated),45.7%
10,CN(C(=O)C1CCN(Cc2cnc3ccccn23)CC1)c1ccccc1,58.2%
11,O=C(c1ccco1)N1CCO[C@@H]2CNC[C@@H]21,22.2%
12,CCOc1ccc(NC(C)c2nnnn2-c2ccccc2)cc1CO (configuration not stated),20.9%
13,C[S+]([O-])CCNC(=O)N1CCSC2(CCCCC2)C1 (configuration not stated),25.4%
14,O=C(NCc1cccnc1)c1cn(CCc2ccccc2)nn1,12.9%
15,Cc1csc2c(N3CCC(NCCCc4cnn(C)c4)CC3)ncnc12,31.6%
16,CCCNc1cc(-c2c[nH]nc2C2CCN(C(=O)C3CCC3)C2)ccn1 (configuration not stated),87.35%
17,c1cnc(N2CCC3(COCc4cnc(-c5cccnc5)nc43)C2)nc1 (configuration not stated),59.7%
18,Cc1nc(C)n(CC2CCCN(CCc3ccccc3)C2)n1 (configuration not stated),38.8%
19,O=C1CCC2(CCCN(Cc3nccs3)C2)N1CC1CC1 (configuration not stated),36.9%
20,COCCC1(C(=O)O)CCCN(c2cc(C)c3ccccc3n2)C1 (configuration not stated),20.2%
21,CCCc1noc(C2CC(=O)N(CCN(C)C)C2)n1 (configuration not stated),20.9%
